The whole screen tested about 300,000 compounds, of which about 37,000 (12%) were called active. The entries come from a sample that favours actives as a whole. Values without a mark were called inactive. Cut-off read from the data, not from the text of the source: active = max response mostly above about 13% (no sharp cut-off); inactive = mostly below about 14%.
experiment: Cycloheximide Counterscreen for Small Molecule Inhibitors of Shiga Toxin; conditions: cell reporter, cycloheximide protein synthesis inhibition counterscreen; hits give high values; note: read at 38.3 µM for the half of the compounds with a filed dose; 0% is about no effect

SMILES	max response
COc1cc2c(C(=O)O)c(C)n(C)c2c2ccccc12	-4.45%
C/C(=N\c1nc2ccccc2n1C)c1cc(Cl)ccc1O	-3.14%
O=C(c1ccc(CSc2ccccc2)cc1)N1CCCCCC1	66.2% (active)
O=C(CCc1n[nH]c(=O)[nH]c1=O)N/N=C/c1ccc(Br)o1	-9.24%
CCCCN(CC)C(=O)c1ccccc1Oc1ccccc1	-1.52%
C=CCn1cc(C(=O)NCc2ccc(Cl)cc2)c(=O)c2cc(S(=O)(=O)N(CC)CC)ccc21	-6.07%
CC(=O)N(C)c1ccc(NC(=O)Nc2cccc3ccccc23)cc1	33% (active)
COC(=O)c1ccc(COc2ccc(C#N)cc2)o1	0.875%
COc1cc(/C=C2/C(=O)ON=C2C)ccc1OCc1ccccc1F	76% (active)
CCOC(=O)c1ccc(NNC(C)=O)c([N+](=O)[O-])c1	16.3%
O=S(=O)(c1cccc(Cn2nnc(-c3ccc(F)cc3)n2)c1)N1CCOCC1	-2.1%
CC1COc2ccccc2N1C(=O)c1ccc(F)cc1 (stereo not given)	-4.53%
O=[N+]([O-])c1ccc(NC(=S)N2CCN(c3ccccn3)CC2)cc1	-3.35%
Cc1ccccc1OCCC(=O)OCC(=O)NC(C)c1ccccc1 (stereo not given)	1.95%
O=C(CCCN1C(=O)/C(=C/c2cccs2)SC1=S)Nc1ccc(O)cc1	8.82%
CCOC(=O)[C@H]1[C@H]2COc3cc(OC)ccc3[C@@H]2N2C(=O)N(c3ccc(Br)cc3)C(=O)[C@@]12C	-2.74%
COC(=O)c1ccc(NC(=S)NN2CCOCC2)cc1	20.6% (active)
Cc1cc(=O)oc2c3c(cc(OCC(=O)N[C@H](C(=O)O)c4ccccc4)c12)OC(C)(C)CC3	-1.78%
O=C(O)/C=C/c1ccc2c(c1)OCCO2	5.58%
CC(NC(=O)COc1ccccc1)C(=O)NC1=NCCS1 (stereo not given)	4.07%

SMILES	max response
Cc1ccc(CNC(=O)CCN2C(=O)[C@@H]3Cc4ccccc4CN3C2=O)cc1	4.73%
Cc1ccccc1Nc1nc(-c2cccnc2)cs1	40.6% (active)
CCN(CC)S(=O)(=O)c1ccc(N2CC(C(=O)NCc3cccnc3)CC2=O)cc1 (stereo not given)	-8.09%
Cc1cccc(NC(=O)NC(=S)NC(=O)c2ccccc2)c1	42.2% (active)
O=C(N/N=C/c1ccc(O)cc1)/C(=C/c1ccc([N+](=O)[O-])cc1)NC(=O)c1ccccc1	5.92%
CCCCN(CC)C(=S)Nc1ccc2nc3n(c(=O)c2c1)CCCCC3	-3.24%
CC(NS(=O)(=O)c1ccc(OCC(=O)N2CCCC2)cc1)c1ccccc1 (stereo not given)	-1.86%
CC(Sc1cccc[n+]1[O-])C(=O)Nc1cccc(S(=O)(=O)N2CCOCC2)c1 (stereo not given)	-2.05%
CC(C)c1ccc(-c2noc(C3CCCN(S(C)(=O)=O)C3)n2)cc1 (stereo not given)	39.9% (active)
O=C(CN1C(=O)COc2ccc(Cl)cc21)N1CCOCC1	-0.636%
CC1CCCN(CC(O)COc2ccc3c(c2)OCO3)C1 (stereo not given)	4.28%
Cc1noc(C)c1CSc1nc2cc(S(=O)(=O)N3CCOCC3)ccc2o1	-1.38%
Cc1ccc(CNC(=O)Cn2c(=O)c3sccc3n(Cc3cccc([N+](=O)[O-])c3)c2=O)cc1	3.82%
COc1cccc(NC(=O)COC(=O)CCOc2ccccc2OC)c1	-1.24%
c1ccc(-c2noc(-c3cccs3)n2)nc1	17.4% (active)
Cc1cc(C(=O)N/N=C/c2ccc(O)c([N+](=O)[O-])c2)c(C)n1-c1ccc(F)cc1	24.9% (active)
COc1ccc(NS(=O)(=O)c2cc(NC(=O)/C=C/c3cc(OC)c(OC)c(OC)c3)ccc2N2CCCCC2)cc1	-2.53%
COc1ccc(N2C(=O)CN=C2Nc2cccc(C)c2C)cc1OC	1.91%
COc1ccccc1CNS(=O)(=O)c1ccc(C)cc1	7.14%
Cc1cccc(OCC(=O)NCCNC(=O)c2cccnc2)c1	-6.99%

SMILES	max response
CCCCC(CC)CNC(=O)C(=O)C1C(=O)Nc2ccccc21 (stereo not given)	15.4%
CCCN1C2CCCC1CC(NC(=O)c1cccc(OC)c1)C2 (stereo not given)	0.249%
O=C(NCCc1c[nH]c2ccccc12)C(=O)NCC1CCCO1 (stereo not given)	-2.43%
O=C(NCc1ccccn1)c1cc(-c2ccccc2Cl)on1	38.8% (active)
OCCNCc1cccc(OCc2ccccc2Cl)c1	-3.04%
CCOc1ccc(NC(=O)C/C(C)=N/NC(=O)Cc2cccs2)cc1	11.9%
CCC(=O)NCCc1nc2ccccc2n1CC	-2.66%
C#CC(CCN1CCCCC1)(OC)c1ccccc1 (stereo not given)	-1.93%
Cc1cc[n+](-c2[nH]c(=O)sc2/C=N/NC(=O)c2ccccc2[O-])cc1C	1.3%
CCN(CC)CCCNC(=O)CCc1ccccc1	10.2%
Cc1ccc(S(=O)(=O)NCC(=O)N(CC(=O)NC(C)(C)C)Cc2cccs2)cc1	0.104%
Cc1nn(CC(=O)N/N=C/c2ccc(F)cc2)c(C)c1[N+](=O)[O-]	-2.9%
CC(NCc1nc2ccccc2n1C)C12CC3CC(CC(C3)C1)C2 (stereo not given)	-1.92%
CC1CCCN(CCCNC(=O)CN2C(=O)COc3ccc(S(=O)(=O)N4CCOCC4)cc32)C1 (stereo not given)	-6.25%
CCOc1cc(NC(=O)c2ccccn2)c(OCC)cc1NC(=O)c1ccc(OC)cc1	-3.64%
Cc1cc(C)nc(N(C#N)CC(=O)Nc2ccccc2)n1	-2.23%
O=C(/C=C\NCC(=O)c1ccccc1)c1ccccc1	35.9% (active)
COC(=O)C1C(=O)c2c([nH]c(C(=O)OCCSC)c2C)CC1C (stereo not given)	51.7% (active)
Cc1onc(-c2ccccc2Cl)c1C(=O)OCC(=O)c1ccccc1	38.6% (active)
Cc1cc(C)cc(OCC(=O)NNC(=O)CCN2C(=O)c3ccccc3C2=O)c1	-0.614%

From PubChem BioAssay AID2314 (National Center for Advancing Translational Sciences (NCATS), 2010)
